# Data reported in PMC7862700, “An all-to-all approach to the identification of sequence-specific readers for epigenetic DNA modifications on cytosine”.
# How the values were obtained:
# Experiment in all cases: DAPPL (digital affinity profiling via proximity ligation, sequencing); 10 mM Tris-HCl pH 7.5, 50 mM NaCl, 1 mM DTT, 4% glycerol, room temperature, 30 min; GST-TFs on glutathione beads, 16-mer random dsDNA library, 0.1% formaldehyde crosslink after washing; high values mean tight binding
# [1] = target: T1, FLI1 (Homo sapiens, UniProt Q01543 1-452); conditions: protein: recombinant; tags: N-terminal GST; dsDNA, one strand shown
# T1 sequence: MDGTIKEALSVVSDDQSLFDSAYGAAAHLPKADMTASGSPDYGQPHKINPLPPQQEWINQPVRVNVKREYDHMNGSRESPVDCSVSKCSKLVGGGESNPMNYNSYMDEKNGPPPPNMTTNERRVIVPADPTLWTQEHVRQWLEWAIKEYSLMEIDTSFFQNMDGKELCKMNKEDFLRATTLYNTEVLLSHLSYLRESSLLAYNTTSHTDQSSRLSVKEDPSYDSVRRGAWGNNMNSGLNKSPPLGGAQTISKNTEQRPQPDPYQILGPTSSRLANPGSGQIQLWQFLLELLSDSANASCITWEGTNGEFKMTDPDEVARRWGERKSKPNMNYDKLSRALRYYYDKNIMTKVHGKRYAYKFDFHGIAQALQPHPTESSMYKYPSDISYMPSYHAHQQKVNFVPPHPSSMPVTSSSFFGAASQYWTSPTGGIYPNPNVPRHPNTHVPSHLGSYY
# In short: (§1)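 Human transcription factors were made in yeast as GST fusions, captured on glutathione beads and barcoded with DNA. With a tag-only sample included, the pool was incubated with 200 nmole of a random double-stranded 16-mer DNA library in Tris/NaCl/DTT/glycerol buffer at room temperature for 30 min, then crosslinked with 0.1% formaldehyde after washing, ligated by proximity, amplified and sequenced. For binding signal, each hexamer's read frequency for a factor is divided by its frequency for the tag-only sample.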
# [2] = target: T2, ELK1 (Homo sapiens, UniProt P19419 1-428); conditions: protein: recombinant; tags: N-terminal GST; dsDNA, one strand shown
# T2 sequence: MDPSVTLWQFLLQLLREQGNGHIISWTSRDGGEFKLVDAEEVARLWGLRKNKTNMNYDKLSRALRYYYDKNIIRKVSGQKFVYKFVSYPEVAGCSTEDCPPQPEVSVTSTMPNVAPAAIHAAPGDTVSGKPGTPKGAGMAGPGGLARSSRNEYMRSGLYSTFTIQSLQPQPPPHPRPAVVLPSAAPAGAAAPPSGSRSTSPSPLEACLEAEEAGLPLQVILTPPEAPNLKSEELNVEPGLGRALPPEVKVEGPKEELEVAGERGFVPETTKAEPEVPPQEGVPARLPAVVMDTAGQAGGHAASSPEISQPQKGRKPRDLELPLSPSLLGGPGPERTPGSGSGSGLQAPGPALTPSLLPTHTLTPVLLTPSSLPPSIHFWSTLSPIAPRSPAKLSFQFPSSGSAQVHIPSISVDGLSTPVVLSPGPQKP
# In short: as §1
# [3] = target: T3, GABPA (Homo sapiens, UniProt Q06546 1-454); conditions: protein: recombinant; tags: N-terminal GST; dsDNA, one strand shown
# T3 sequence: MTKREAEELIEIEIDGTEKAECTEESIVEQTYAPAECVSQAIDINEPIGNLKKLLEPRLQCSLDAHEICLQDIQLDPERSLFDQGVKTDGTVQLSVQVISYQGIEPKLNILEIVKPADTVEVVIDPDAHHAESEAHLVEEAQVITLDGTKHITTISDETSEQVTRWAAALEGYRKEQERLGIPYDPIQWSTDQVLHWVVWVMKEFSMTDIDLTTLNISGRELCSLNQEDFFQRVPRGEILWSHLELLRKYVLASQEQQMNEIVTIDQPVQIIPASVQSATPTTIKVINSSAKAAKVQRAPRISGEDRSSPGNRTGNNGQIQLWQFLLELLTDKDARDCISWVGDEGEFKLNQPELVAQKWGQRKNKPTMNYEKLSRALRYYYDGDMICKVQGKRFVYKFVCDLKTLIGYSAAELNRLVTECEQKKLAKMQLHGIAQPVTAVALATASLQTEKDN
# In short: as §1
# [4] = target: T4, ERG (Homo sapiens, UniProt P11308 1-479); conditions: protein: recombinant; tags: N-terminal GST; dsDNA, one strand shown
# T4 sequence: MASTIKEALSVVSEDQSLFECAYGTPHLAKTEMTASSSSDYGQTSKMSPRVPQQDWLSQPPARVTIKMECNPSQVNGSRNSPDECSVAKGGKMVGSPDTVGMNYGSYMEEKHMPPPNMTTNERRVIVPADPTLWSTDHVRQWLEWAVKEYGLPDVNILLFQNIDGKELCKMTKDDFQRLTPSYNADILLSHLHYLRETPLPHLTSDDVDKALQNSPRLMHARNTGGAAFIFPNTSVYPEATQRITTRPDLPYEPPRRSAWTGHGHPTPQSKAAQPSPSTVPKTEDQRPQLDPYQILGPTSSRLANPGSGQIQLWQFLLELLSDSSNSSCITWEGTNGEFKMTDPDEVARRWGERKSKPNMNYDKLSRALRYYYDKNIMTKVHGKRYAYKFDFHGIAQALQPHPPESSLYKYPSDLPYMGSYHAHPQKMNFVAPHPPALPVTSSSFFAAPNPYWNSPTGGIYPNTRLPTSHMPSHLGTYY
# In short: as §1
# [5] = target: ELF1 (Homo sapiens, UniProt P32519 1-619); conditions: protein: recombinant; tags: N-terminal GST; dsDNA, one strand shown
# In short: as §1
# [6] = target: T5, EHF (Homo sapiens, UniProt Q9NZC4 1-300); conditions: protein: recombinant; tags: N-terminal GST; dsDNA, one strand shown
# T5 sequence: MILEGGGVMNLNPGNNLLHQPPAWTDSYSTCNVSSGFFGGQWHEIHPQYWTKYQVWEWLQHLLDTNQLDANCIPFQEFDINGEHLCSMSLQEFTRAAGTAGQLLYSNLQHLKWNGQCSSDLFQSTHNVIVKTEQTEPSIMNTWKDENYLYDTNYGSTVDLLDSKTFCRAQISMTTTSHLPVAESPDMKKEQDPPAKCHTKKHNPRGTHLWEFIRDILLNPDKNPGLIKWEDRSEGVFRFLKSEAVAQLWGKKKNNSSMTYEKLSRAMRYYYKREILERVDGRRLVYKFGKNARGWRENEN
# In short: as §1
# [7] = target: SPI1 (Homo sapiens, UniProt P17947 1-270); conditions: protein: recombinant; tags: N-terminal GST; dsDNA, one strand shown
# In short: as §1
# [8] = target: SPIB (Homo sapiens, UniProt Q01892 1-262); conditions: protein: recombinant; tags: N-terminal GST; dsDNA, one strand shown
# In short: as §1
# [9] = target: T6, ELK3 (Homo sapiens, UniProt P41970 1-407); conditions: protein: recombinant; tags: N-terminal GST; dsDNA, one strand shown
# T6 sequence: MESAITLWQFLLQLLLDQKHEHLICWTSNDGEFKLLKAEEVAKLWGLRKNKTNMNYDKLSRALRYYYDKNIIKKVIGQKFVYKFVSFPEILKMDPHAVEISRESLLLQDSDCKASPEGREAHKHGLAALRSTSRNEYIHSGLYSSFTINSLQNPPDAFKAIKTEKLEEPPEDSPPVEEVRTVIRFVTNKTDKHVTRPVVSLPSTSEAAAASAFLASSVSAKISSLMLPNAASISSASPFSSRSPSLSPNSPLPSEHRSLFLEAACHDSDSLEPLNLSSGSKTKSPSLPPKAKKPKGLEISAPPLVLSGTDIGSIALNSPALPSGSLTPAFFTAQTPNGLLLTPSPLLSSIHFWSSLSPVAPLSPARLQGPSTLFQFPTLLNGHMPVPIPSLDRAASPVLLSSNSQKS
# In short: as §1
# [10] = target: T7, FEV (Homo sapiens, UniProt Q99581 1-238); conditions: protein: recombinant; tags: N-terminal GST; dsDNA, one strand shown
# T7 sequence: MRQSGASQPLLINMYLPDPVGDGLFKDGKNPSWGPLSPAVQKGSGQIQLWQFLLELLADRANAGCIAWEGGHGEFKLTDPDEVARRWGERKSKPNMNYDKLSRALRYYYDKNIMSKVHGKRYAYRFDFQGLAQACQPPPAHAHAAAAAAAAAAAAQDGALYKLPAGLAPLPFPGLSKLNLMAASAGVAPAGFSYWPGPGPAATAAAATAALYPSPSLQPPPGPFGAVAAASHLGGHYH
# In short: as §1
# [11] = target: ETV5 (Homo sapiens, UniProt P41161 1-510); conditions: protein: recombinant; tags: N-terminal GST; dsDNA, one strand shown
# In short: as §1
# [12] = target: HSF1 (Homo sapiens, UniProt Q00613 1-529); conditions: protein: recombinant; tags: N-terminal GST; chain copies: 3; dsDNA, one strand shown
# In short: as §1
# [13] = target: T8, SPIC (Homo sapiens, UniProt Q8N5J4 1-248); conditions: protein: recombinant; tags: N-terminal GST; dsDNA, one strand shown
# T8 sequence: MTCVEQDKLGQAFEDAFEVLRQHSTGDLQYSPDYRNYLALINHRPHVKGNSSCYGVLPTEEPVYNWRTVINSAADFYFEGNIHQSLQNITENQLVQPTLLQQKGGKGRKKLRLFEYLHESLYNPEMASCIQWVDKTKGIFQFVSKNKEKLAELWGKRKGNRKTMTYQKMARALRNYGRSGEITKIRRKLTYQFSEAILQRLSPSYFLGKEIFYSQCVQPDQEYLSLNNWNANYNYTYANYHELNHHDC
# In short: as §1
# [14] = target: ELF4 (Homo sapiens, UniProt Q99607 1-663); conditions: protein: recombinant; tags: N-terminal GST; dsDNA, one strand shown
# In short: as §1
# [15] = target: T9, ELK4 (Homo sapiens, UniProt P28324-2 1-405); conditions: protein: recombinant; tags: N-terminal GST; dsDNA, one strand shown
# T9 sequence: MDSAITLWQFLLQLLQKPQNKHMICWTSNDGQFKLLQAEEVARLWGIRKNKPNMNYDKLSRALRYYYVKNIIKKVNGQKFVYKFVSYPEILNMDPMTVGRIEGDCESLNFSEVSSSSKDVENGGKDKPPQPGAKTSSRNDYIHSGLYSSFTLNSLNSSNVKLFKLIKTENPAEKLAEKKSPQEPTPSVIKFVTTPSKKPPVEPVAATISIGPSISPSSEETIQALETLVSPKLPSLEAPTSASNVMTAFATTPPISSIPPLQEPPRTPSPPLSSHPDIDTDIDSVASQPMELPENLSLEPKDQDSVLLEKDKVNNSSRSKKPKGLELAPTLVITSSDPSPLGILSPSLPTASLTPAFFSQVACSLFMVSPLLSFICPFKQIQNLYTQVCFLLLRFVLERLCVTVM
# In short: as §1
# [16] = target: T10, ETV2 (Homo sapiens, UniProt O00321 1-342); conditions: protein: recombinant; tags: N-terminal GST; dsDNA, one strand shown
# T10 sequence: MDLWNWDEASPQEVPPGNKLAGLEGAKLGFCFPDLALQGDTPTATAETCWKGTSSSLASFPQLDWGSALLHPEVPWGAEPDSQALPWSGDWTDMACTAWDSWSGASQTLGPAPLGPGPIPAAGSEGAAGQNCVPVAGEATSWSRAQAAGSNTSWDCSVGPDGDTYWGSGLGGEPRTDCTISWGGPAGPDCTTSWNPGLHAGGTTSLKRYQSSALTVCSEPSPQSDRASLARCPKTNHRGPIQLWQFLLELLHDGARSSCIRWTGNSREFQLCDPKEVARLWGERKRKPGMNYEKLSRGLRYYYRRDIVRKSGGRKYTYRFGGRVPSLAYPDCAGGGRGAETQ
# In short: as §1
# [17] = target: T11, ELF3 (Homo sapiens, UniProt P78545 1-371); conditions: protein: recombinant; tags: N-terminal GST; dsDNA, one strand shown
# T11 sequence: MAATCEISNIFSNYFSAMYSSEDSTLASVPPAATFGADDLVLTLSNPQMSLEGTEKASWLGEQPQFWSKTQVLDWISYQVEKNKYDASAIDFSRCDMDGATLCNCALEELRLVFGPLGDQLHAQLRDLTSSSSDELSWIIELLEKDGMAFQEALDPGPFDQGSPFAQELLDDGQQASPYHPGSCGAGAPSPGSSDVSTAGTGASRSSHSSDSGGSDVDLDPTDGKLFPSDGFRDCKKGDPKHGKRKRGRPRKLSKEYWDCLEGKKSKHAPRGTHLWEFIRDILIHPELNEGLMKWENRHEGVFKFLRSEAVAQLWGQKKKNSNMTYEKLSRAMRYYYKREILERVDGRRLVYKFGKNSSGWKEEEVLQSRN
# In short: as §1
# [18] = target: CRX (Homo sapiens, UniProt O43186 1-299); conditions: protein: recombinant; tags: N-terminal GST; dsDNA, one strand shown
# In short: as §1
# [19] = target: ETV1 (Homo sapiens, UniProt P50549 1-477); conditions: protein: recombinant; tags: N-terminal GST; dsDNA, one strand shown
# In short: as §1
# Sequence of ETV1 (P50549 whole entry): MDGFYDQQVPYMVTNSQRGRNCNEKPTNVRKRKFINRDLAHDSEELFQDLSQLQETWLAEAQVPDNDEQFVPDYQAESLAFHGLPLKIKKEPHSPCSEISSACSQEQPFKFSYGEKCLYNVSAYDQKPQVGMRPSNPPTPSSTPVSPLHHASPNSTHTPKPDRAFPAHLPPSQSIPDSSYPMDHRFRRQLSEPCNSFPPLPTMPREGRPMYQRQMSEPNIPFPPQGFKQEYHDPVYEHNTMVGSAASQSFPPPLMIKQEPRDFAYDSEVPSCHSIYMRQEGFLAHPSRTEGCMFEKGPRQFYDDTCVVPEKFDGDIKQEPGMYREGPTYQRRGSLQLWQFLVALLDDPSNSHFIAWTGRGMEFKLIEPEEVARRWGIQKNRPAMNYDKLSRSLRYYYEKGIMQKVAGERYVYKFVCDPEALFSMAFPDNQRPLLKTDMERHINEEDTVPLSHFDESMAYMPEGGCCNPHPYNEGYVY
# Sequence of SPIB (Q01892 whole entry): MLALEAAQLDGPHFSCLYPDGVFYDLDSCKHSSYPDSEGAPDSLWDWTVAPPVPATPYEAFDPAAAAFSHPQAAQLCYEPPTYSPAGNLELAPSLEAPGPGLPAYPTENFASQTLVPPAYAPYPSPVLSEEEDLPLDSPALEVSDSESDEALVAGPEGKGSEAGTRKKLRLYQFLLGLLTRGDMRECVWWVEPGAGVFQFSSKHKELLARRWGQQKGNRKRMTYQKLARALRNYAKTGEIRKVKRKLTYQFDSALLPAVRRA
# Sequence of ELF4 (Q99607 whole entry): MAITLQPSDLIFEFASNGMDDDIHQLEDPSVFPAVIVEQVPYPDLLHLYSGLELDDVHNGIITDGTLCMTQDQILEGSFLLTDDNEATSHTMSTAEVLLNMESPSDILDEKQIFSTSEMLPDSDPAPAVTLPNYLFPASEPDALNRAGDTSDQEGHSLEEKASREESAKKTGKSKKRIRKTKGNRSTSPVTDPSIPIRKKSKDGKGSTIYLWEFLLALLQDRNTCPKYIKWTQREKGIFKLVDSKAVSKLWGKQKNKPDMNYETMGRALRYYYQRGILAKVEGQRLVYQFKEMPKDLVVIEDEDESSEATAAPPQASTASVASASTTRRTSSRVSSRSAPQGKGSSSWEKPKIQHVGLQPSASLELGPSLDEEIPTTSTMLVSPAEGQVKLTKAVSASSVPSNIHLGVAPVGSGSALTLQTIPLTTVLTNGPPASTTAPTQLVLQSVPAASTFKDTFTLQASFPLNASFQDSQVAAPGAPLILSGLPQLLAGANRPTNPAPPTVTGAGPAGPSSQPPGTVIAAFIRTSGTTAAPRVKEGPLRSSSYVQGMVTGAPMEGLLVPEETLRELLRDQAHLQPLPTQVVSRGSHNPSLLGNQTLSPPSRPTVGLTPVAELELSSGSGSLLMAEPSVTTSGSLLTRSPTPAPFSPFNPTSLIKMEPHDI
# Sequence of CRX (O43186 whole entry): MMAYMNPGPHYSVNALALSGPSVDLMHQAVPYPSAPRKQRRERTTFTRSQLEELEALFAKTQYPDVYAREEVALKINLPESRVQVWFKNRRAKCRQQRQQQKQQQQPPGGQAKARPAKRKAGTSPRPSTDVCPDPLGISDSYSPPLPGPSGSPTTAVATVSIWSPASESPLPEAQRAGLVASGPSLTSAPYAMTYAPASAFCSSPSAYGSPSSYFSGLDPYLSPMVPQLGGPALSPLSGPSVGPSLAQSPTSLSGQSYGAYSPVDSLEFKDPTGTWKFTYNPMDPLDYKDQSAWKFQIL
# Sequence of ETV5 (P41161 whole entry): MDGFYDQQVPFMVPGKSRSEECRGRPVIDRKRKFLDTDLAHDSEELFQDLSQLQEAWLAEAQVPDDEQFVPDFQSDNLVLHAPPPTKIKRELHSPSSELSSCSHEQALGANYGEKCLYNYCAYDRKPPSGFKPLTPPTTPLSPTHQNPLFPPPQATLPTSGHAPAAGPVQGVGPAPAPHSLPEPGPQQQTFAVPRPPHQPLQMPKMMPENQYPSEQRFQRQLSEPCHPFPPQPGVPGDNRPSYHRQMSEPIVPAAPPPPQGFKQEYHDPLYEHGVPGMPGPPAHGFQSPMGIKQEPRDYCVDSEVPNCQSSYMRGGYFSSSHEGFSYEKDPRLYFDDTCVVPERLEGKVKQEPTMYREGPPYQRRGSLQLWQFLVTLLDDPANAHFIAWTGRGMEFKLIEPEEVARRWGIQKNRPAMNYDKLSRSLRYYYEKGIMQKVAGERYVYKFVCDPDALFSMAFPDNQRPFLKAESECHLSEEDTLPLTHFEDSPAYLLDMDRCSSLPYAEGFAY
# Sequence of ELF1 (P32519 whole entry): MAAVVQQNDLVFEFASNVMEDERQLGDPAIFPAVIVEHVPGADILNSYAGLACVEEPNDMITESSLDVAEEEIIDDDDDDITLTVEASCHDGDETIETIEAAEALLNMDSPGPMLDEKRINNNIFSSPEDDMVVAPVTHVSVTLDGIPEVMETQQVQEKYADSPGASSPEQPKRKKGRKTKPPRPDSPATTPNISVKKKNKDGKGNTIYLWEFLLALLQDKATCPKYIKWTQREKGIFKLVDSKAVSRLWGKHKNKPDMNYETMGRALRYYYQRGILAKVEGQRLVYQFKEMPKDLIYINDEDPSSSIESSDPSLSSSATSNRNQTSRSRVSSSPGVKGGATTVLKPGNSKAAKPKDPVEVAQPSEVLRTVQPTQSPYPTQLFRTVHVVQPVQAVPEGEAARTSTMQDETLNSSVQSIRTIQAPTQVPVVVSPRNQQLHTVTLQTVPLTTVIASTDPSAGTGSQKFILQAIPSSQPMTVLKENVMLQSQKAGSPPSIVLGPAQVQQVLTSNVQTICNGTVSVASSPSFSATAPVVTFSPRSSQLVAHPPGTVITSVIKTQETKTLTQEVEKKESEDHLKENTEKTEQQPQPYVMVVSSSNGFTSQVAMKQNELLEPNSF
# Sequence of HSF1 (Q00613 whole entry): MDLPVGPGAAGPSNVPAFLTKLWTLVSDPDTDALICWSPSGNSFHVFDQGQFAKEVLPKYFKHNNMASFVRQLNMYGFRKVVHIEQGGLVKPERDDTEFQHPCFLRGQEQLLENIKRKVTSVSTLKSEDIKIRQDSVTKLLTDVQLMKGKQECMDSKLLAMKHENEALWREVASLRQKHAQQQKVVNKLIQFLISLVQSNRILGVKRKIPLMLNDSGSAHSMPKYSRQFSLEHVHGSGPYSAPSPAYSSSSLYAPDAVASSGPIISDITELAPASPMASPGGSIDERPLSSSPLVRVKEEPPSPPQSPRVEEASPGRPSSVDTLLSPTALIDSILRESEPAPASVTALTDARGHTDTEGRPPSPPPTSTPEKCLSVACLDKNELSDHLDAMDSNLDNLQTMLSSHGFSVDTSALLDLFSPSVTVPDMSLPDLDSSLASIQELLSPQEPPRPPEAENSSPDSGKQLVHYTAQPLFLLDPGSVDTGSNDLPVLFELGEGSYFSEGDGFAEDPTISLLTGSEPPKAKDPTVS
sequence,measurement,setting,value
TGATCC,binding signal,[1],"1.28 fold enrichment (6-mer frequency, TF over GST control)"
same,binding signal,[2],"1.32 fold enrichment (6-mer frequency, TF over GST control)"
same,binding signal,[3],"1.44 fold enrichment (6-mer frequency, TF over GST control)"
same,binding signal,[4],"1.29 fold enrichment (6-mer frequency, TF over GST control)"
same,binding signal,[5],"1.26 fold enrichment (6-mer frequency, TF over GST control)"
same,binding signal,[6],"1.2 fold enrichment (6-mer frequency, TF over GST control)"
same,binding signal,[7],"1.21 fold enrichment (6-mer frequency, TF over GST control)"
same,binding signal,[8],"1.37 fold enrichment (6-mer frequency, TF over GST control)"
same,binding signal,[9],"1.18 fold enrichment (6-mer frequency, TF over GST control)"
same,binding signal,[10],"1.29 fold enrichment (6-mer frequency, TF over GST control)"
same,binding signal,[11],"1.3 fold enrichment (6-mer frequency, TF over GST control)"
same,binding signal,[12],"1.65 fold enrichment (6-mer frequency, TF over GST control)"
same,binding signal,[13],"1.32 fold enrichment (6-mer frequency, TF over GST control)"
same,binding signal,[14],"1.28 fold enrichment (6-mer frequency, TF over GST control)"
same,binding signal,[15],"1.26 fold enrichment (6-mer frequency, TF over GST control)"
same,binding signal,[16],"1.09 fold enrichment (6-mer frequency, TF over GST control)"
same,binding signal,[17],"1.1 fold enrichment (6-mer frequency, TF over GST control)"
same,binding signal,[18],"2.2 fold enrichment (6-mer frequency, TF over GST control)"
same,binding signal,[19],"1.27 fold enrichment (6-mer frequency, TF over GST control)"
